Test results: publication PMC4336329 (PLoS ONE, 2015)
In all, about 310,000 compounds went through this assay and about 14,000 (4.5%) showed an effect of 50% or more. Effects have a minus sign here. The entries come from a sample that favours strong results as a whole.

target: human ether-à-go-go-related gene (hERG) potassium channel (human, UniProt Q12809); test: primary screen, population patch clamp on CHO cells stably expressing hERG; higher = less effect of the substance
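Note: peak tail current of the secondary pulse compared with the same well before compound.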

Sequence of human ether-à-go-go-related gene (hERG) potassium channel (Q12809 whole entry, looked up): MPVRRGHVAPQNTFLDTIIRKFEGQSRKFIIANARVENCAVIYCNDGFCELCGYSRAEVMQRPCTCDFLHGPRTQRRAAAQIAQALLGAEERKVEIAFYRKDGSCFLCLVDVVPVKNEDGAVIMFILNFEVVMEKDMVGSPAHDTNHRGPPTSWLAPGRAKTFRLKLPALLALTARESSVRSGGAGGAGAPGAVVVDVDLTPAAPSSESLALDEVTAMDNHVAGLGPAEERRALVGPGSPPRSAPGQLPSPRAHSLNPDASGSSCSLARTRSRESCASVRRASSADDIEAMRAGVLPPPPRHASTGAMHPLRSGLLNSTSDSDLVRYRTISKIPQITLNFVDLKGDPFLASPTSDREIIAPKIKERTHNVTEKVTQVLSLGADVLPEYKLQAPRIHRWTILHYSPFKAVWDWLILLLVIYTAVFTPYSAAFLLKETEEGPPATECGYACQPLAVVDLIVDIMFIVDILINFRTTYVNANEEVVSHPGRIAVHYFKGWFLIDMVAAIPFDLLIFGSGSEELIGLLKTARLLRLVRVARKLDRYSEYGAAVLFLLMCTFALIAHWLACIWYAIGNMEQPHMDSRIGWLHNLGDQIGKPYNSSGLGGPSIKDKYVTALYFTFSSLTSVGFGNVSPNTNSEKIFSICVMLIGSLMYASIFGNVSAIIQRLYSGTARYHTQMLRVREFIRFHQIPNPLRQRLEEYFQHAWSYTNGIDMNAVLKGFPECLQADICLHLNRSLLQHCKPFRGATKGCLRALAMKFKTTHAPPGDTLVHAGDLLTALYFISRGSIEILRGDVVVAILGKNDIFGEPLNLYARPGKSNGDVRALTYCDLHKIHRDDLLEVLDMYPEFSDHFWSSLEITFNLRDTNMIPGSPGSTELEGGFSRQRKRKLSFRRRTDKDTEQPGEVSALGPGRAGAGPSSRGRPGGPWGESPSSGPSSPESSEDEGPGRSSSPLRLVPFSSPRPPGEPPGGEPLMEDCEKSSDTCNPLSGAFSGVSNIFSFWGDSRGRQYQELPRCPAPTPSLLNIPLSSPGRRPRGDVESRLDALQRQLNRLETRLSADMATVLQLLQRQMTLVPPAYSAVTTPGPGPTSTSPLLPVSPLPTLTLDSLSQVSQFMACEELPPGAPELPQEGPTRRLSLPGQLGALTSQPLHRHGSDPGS

Row | SMILES | hERG current change (%, negative = inhibition) at 10uM [%]
1 | O=C(COc1ccccc1O)Nc1ccc(Cl)cc1 | 5.23
2 | Cc1ccc(C(=O)N/C(=C\c2cccs2)C(=O)N2CCCCCC2)cc1 | -50.7
3 | O=C(NCCCc1ccccc1)c1cccc([N+](=O)[O-])c1 | -23
4 | Cc1oc2ccc(Br)cc2c(=O)c1-c1nn[nH]n1 | 3.71
5 | COc1ccc(-c2cc(-c3ccccc3)n3ncnc3n2)cc1 | -60.9
6 | CS(=O)(=O)N(CC(=O)N1CCCCCC1)c1cccc([N+](=O)[O-])c1 | -32.7
7 | CCCCCNCc1ccc(Br)cc1.Cl | -33.3
8 | O=[N+]([O-])c1ccc(N2CCN(Cc3cccc([N+](=O)[O-])c3)CC2)cc1 | -71.8
9 | COc1ccc(S(=O)(=O)N2CCCCCC2)cc1NC(=O)c1ccccc1F | 3.54
10 | COc1ccccc1CN1CC(C(=O)N2CCN(c3ccc(F)cc3)CC2)CC1=O (centres unmarked) | -43
11 | COc1ccc2cc(CN(Cc3ccco3)Cc3nnnn3C3CCCCC3)c(=O)[nH]c2c1 | -19.4
12 | CC(C)(C)[C@H]1C=C(C(=O)N2CCN(Cc3ccccc3)CC2)O[C@@H](OCc2ccc(CO)cc2)C1 | -38.9
13 | O=C(Nc1cccc(C(=O)N2CCCC2)c1)c1ccccc1 | 2.2
14 | CCN(CC(=O)Nc1c(F)cccc1F)C(=O)c1ccc2ccccc2n1 | -19.6
15 | CC(=O)c1ccc(/C=C/c2nc3ccccc3n2C)o1 | -5.96
16 | CCN(CCN1CCCC1)C(=O)c1cc(COc2ccccc2SC)on1 | -32.1
17 | CC(C)(C)NC(=O)CN1CCCN(C(=O)c2cccc(S(=O)(=O)N3CCc4ccccc43)c2)CC1 | -7.51
18 | CCOc1ccc(OCC)c(NC(=O)CN2CCN(CC(=O)NC(C)C)CC2)c1.Cl | 9.43
19 | CCO[C@H]1OC(C(=O)O)=C[C@@H](C(C)(C)C)[C@@H]1CCCO | 7.12
20 | CCN(C(=O)COC(=O)c1cc(S(=O)(=O)Nc2c(C)n(C)n(-c3ccccc3)c2=O)ccc1Cl)C1CCCCC1 | -49.9
21 | COc1cccc(N(C(=O)c2snc(C(N)=O)c2N)C(C(=O)NCC2CCCO2)c2ccc3ncccc3c2)c1 (centres unmarked) | -16.8

Row | SMILES | hERG current change (%, negative = inhibition) at 10uM [%]
22 | Cc1ccc(OCC(=O)N2CCN(C(=O)c3cccs3)CC2)cc1 | -34.8
23 | CCC(=O)N=c1sc2c(OC)ccc(OC)c2n1C | 11
24 | O=C(CSc1nc2ccccc2[nH]1)N1CCN(c2ccccc2)CC1 | -0.235
25 | Cc1ccc(N/C(N)=N/c2nc(C)cc(N3CCCCC3)n2)c(C)c1 | -83
26 | COc1cccc(OC)c1C(=O)OCC(=O)N(C)c1ccccc1 | 7.96
27 | O=S(=O)(NCc1cccs1)c1ccc(Br)s1 | 2.07
28 | O=C(Cn1nc(-c2ccc(F)cc2)ccc1=O)Nc1ccc2c(c1)OCCO2 | -0.525
29 | Cc1ccc(NC(=O)NCC2CCN(Cc3cc(C)ccc3Cl)CC2)c(C)c1 | -58.3
30 | COc1ccc(C(=O)Nc2ccc3c(c2)nc2n3CCSC2)cc1 | -24.7
31 | COc1c([N+](=O)[O-])c(=O)oc2ccccc12 | 15.4
32 | CC(C)(c1ccccc1)c1ccc(OCC(O)CN2CCCC2)cc1.Cl (centres unmarked) | -60.3
33 | CC(=O)c1ccc(S(=O)(=O)N2CCC(Oc3ccc(-n4cnnn4)cc3)CC2)cc1 | 21.9
34 | COc1ccc(C(=O)O/N=C(\N)Cc2ccc([N+](=O)[O-])cc2)c(OC)c1 | -57.1
35 | COc1ccccc1N1CCN(C(=O)C2CCCN(c3ncnc4c3nc3n4CCCCC3)C2)CC1 (centres unmarked) | -12.5
36 | COc1ccc(N2CCN(C(=O)CSc3nc4ccccc4c(=O)[nH]3)CC2)cc1 | -10.7
37 | Cc1ccc(S(=O)(=O)NC(CC(=O)NCC2CCCO2)c2ccco2)cc1 (centres unmarked) | 24.9
38 | O=c1oc2ccccc2c(O)c1C=Nc1cccnc1 | 12.2
39 | Cc1sc2ncnc(N3CCC(C(=O)NNC(=O)c4ccc(F)cc4)CC3)c2c1C | -21.9
40 | Cc1nc(N2CCN(C(=O)COc3ccccc3)CC2)c2c(C)c(C)sc2n1.Cl | -69.3
41 | COC(=O)c1c(N)n(CCCN2CCOCC2)c2nc3ccccc3nc12 | -29.9
